# Screening results (PubChem)
# This is a sample that favours compounds with a hit; in the whole collection about 19% have one here.
# DT40 TDP1 no CPT – qHTS for Inhibitors of human tyrosyl-DNA phosphodiesterase 1 (TDP1): qHTS in cells in absence of CPT; 420,000 compounds, 15% hits; Potency, µM (series often up to 46.2 µM), for inactives: at the highest dose activity change, negative = growth inhibition, actives largely listed as inhibitors; DT40 Tdp1-/- hTDP1 cells, no CPT, ATP luminescence, 48 h; note: nearly all actives have a fitted effect of over 55% in size
#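 Growth of hTDP1-complemented DT40 Tdp1-knockout cells is measured by ATP luminescence after at least 48 hr compound exposure at 37 °C, with DMSO substituting for the 20 nM CPT used in the parallel screen.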
# TDP1 block – blocks human tyrosyl-DNA phosphodiesterase 1; Q9NUW8; recombinant TDP1, AlphaScreen DNA substrate cleavage; Potency, µM (top dose mostly 130 µM), for the others: top-dose activity change, negative = inhibition, hits mostly inhibitors; 350,000 compounds, 0.28% hits; note: nearly all actives have a fitted effect of over 40% in size
# Target sequence (Q9NUW8 whole entry, looked up): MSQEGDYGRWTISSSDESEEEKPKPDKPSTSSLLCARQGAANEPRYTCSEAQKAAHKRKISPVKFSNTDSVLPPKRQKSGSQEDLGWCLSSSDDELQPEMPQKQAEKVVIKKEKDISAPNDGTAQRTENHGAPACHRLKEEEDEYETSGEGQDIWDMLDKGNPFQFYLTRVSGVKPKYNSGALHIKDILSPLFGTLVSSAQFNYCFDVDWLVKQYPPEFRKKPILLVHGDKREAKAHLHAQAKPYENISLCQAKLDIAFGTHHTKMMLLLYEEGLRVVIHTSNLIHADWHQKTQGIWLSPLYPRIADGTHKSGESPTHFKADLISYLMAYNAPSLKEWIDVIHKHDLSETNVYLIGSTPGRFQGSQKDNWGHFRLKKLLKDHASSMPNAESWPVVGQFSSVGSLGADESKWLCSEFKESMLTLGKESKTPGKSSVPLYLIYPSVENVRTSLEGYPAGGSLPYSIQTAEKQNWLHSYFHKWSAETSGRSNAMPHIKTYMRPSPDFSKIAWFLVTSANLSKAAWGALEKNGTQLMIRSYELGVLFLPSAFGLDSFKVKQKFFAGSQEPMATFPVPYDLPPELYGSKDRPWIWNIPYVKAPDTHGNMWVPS
#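 Signal: AlphaScreen proximity between streptavidin donor and anti-FITC acceptor beads on intact substrate. Reaction: Tdp1 1 nM, substrate 15 nM final, 5 min RT after 15 min compound preincubation.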
# DT40 TDP1 CPT – growth inhibition of DT40 Tdp1-/-;hTDP1 cells with camptothecin (screen for TDP1 inhibitors); chicken DT40 Tdp1-/-;hTDP1 cells + 20 nM CPT, ATP luminescence, 48 h; Potency, µM (top dose mostly 46.2 µM), inactives show top-dose activity change, negative = growth inhibition, most hits filed as inhibitors; 420,000 compounds, 12% hits; AID 686979; note: nearly all actives have a fitted effect of over 55% in size
#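 Chicken DT40 Tdp1-/- cells complemented with human TDP1, 400 cells/well, exposed to compounds plus 20 nM camptothecin for at least 48 h at 37 C; viability read as ATP content by CellTiter-Glo luminescence.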
# RORg inh – ROR gamma (mouse) transcription inhibition | P51450 | Drosophila S2 Gal4-RORgamma UAS-luciferase reporter, 20 h | Potency, µM (titrated, usually from 53.6 µM), without a hit: at the top dose activity change, negative = inhibition, usual class: inhibitors | 310,000 compounds, 5.4% hits; note: nearly all actives have a fitted effect of over 60% in size
#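 Read-out: Photinus luciferase luminescence; inhibitors lower reporter signal. Insect Schneider cells with Gal4-ROR gamma fusion under metallothionein promoter, UAS reporter; 700 uM final copper sulfate induction, 20 hr, ambient temperature.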
# Gal4-VP16 FLuc – inhibits Gal4-VP16 luciferase reporter, ROR gamma counter-screen | Drosophila S2 Gal4-VP16 UAS-luciferase, luminescence, 20 h | 310,000 compounds, 3.5% hits | AID 2546 | Potency, µM (series often up to 53.6 µM), inactives show at the top dose activity, negative = inhibition, hits mostly inhibitors;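 note: Gal4-VP16 expression switched on by copper sulfate through the metallothionein promoter; nearly all actives have a fitted effect of over 50% in size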
# Numbers without * were called inactive; ? = inconclusive; nt = not tested or not shown; [ ] = remark or other dose. Calls come from the whole dose curve; as a rule, active = well fitted curve in the direction sought with a large enough effect; inconclusive = small, poorly fitted or top-dose-only effect, or another doubt; inactive = no such curve, though single readings can be large; an effect the other way counts as inactive or inconclusive. % is set by controls: 0 for no effect and ±100 for the full control effect; potency is the fitted concentration of half-maximal effect.
SMILES,DT40 TDP1 no CPT,TDP1 block,DT40 TDP1 CPT,RORg inh,Gal4-VP16 FLuc
CCC1SC2=NC(C)=C(C(=O)OCCOC)C(/C=C/c3ccccc3OC)N2C1=O (centres undefined),0.2%,2.0%,9.2%,11.5%,-8.2%
COc1cccc(NC(=O)C(OC(=O)c2ccccc2NS(=O)(=O)c2cccs2)c2ccccc2)c1 (centres undefined),-29.4%,2.7%,-12.7%,44.8%,-5.8%
COCCCNc1ccnc2c(Cl)cccc12,?,1.0%,?,15.2%,-17.6%
CCCNC(=O)CCC(=O)Nc1ncc(-c2ccc(C)cc2)n1C,0.7%,-2.9%,1.5%,3.55µM*,5.62µM*
O=C(CN1CCCC1)Nc1ccc(Cl)cc1C(F)(F)F,?,2.7%,23.1µM*,-11.7%,-20.9%
O=C(NCc1ccccc1)NC12CC3CC(CC(C3)C1)C2,20.6µM*,nt,14.6µM*,7.6%,-4.2%
CC1CCCCC1NC(=O)CCn1c(=S)[nH]c2ccccc2c1=O (centres undefined),?,nt,-27.6%,nt,nt
Cc1ccc(C(=O)c2cnc3ccccc3c2-c2ccccc2)cc1,23.1µM*,3.8%,?,-19.3%,6.7%
COc1ccc2ccc3cccc[n+]3c2c1,-4.8%,nt,4.6%,nt,nt
CCC(=O)NCCCC[C@H](NC(=O)OCc1ccccc1)C(=O)Nc1ccc2c(C)cc(=O)oc2c1,nt,4.3%,nt,-12.7%,13.1%
CN(CC(=O)OCC(=O)NCc1ccccc1)S(=O)(=O)c1ccc(F)cc1,19.5%,1.0%,-6.0%,nt,nt
Nc1[nH]c(C(=O)c2ccccc2)c(-c2ccccc2Br)c1C(=O)NCc1ccc(-c2ccccc2)cc1,11.6µM*,nt,23.1µM*,nt,nt
CCC1(c2ccccc2)NC(=S)N(c2ccc(C)cc2)N1 (centres undefined),-6.6%,8.6%,-1.3%,5.01µM*,?
COn1c2c(c3c4nonc4ccc31)CCCC2,?,3.4%,?,16.2%,13.4%
COc1ccccc1-c1cc2nc(NCCc3ccc(S(N)(=O)=O)cc3)ccn2n1,20.6µM*,nt,?,nt,nt
CCCCCCCCN1C(=O)[C@H](CC(=O)NCc2cccc3ccccc23)C[C@@]2(C(=O)OC)CC(C)(C)CC=C12,11.6µM*,nt,-66.7%,nt,nt
COc1ccc(OC)c(NC(=O)Nc2nc(C(C)N)cs2)c1 (centres undefined),?,nt,-29.0%,nt,nt
Fc1ccc(COc2ccccc2CNCc2ccncc2)cc1,25.9µM*,2.7%,?,7.9%,-8.9%
CCOc1ccc(NC(=S)NC(=O)/C=C/c2ccco2)cc1,18.4µM*,nt,?,3.98µM*,5.62µM*
CCOC(=O)c1ccc(NC2c3ccccc3C(=O)N2c2cccnc2)cc1 (centres undefined),10.3µM*,2.6%,11.6µM*,-8.4%,6.9%
Cc1cc(C)nc(N2CCC(CNC(=O)CCc3ccccc3)CC2)n1,20.6µM*,6.3%,?,-42.7%,-11.3%
COc1ccc(OC)c(NC(=O)CCc2nnc3ccc(N4CCC(C)CC4)nn23)c1,?,3.2%,-29.7%,-0.3%,-12.2%
Cc1cc(O)c(C(C)C)cc1N=Cc1ccccc1[N+](=O)[O-],3.26µM*,nt,5.17µM*,nt,nt
O=C(CN1C(=O)c2ccccc2C1=O)OCC(=O)N1CCc2ccccc2C1,0.0092µM*,0.0%,-11.5%,-0.7%,0.1%
CNCC(O)CN(c1ccccc1)c1ccccc1 (centres undefined),?,3.0%,?,39.9%,2.8%
SMILES,DT40 TDP1 no CPT,TDP1 block,DT40 TDP1 CPT,RORg inh,Gal4-VP16 FLuc
Cc1ccc(NC(=S)NC(=O)C2CCC2)cc1C,-4.7%,2.4%[56.1 µM],?,2.24µM*,2.82µM*
Cc1ccc(CN2CCN(c3cccc4[nH]ccc34)CC2)cc1,?,nt,16.4µM*,-0.1%,-3.4%
CC(=O)NC(C)(c1ccccc1)c1nc(-c2ccc(N(C)C)cc2)cs1 (centres undefined),23.1µM*,nt,16.4µM*,nt,nt
S=C(NC1CCCCC1)N1CCCCC1,1.2%,nt,8.4%,-38.5%,8.9%
CCCCN([C@H](CO)C(C)C)S(=O)(=O)c1ccccc1Br,20.6µM*,0.7%[56.1 µM],?,nt,nt
Cc1ccc(NC2CCCN(C(=O)CCc3scnc3C)C2)cc1C (centres undefined),-26.9%,6.7%,?,5.5%,1.4%
COC(=O)c1ccc(CNC(=O)CSC2=NCCS2)cc1,6.8%,0.0%,4.4%,8.2%,7.5%
C#CCSc1nccc(-c2nn(-c3ccc(C)cc3)ccc2=O)n1,25.9µM*,2.9%,?,34.3%,-8.0%
O=C(C[C@@H]1C/C=C\C[C@@H](NC(=O)OCC2c3ccccc3-c3ccccc32)C(=O)OC[C@@H](Cc2ccccc2)NC1=O)NCCO,9.2µM*,-0.4%,7.31µM*,nt,nt
COc1ccc(OC)c(/C=N/NC(=O)c2nnn(-c3nonc3N)c2-c2cccs2)c1,8.1%,-0.2%,-5.5%,-3.1%,7.1%
Cc1ccccc1N1CC(C(=O)Nc2ccncc2)CC1=O (centres undefined),3.1%,nt,13.6%,nt,nt
Cc1ccc(/C([O-])=C(/C(=S)Nc2ccc(SC(F)F)cc2)[n+]2ccccc2)cc1[N+](=O)[O-],11.6µM*,2.9%,?,2.4%,-2.8%
Cc1cccc(OCC(=O)OCc2cc(=O)n3nc(C4CCCCC4)sc3n2)c1,-8.6%,8.4%,-16.7%,nt,nt
COC(=O)c1ccc(OC)c(CN2C(=O)N(c3ccc(C(C)=O)cc3)S(=O)(=O)c3ccccc32)c1,16.4µM*,1.5%,14.6µM*,nt,nt
COc1cc(/C=N/Nc2nc(=O)[nH]nc2C)cc(OC)c1O,-24.6%,-2.7%,?,-32.5%,-14.0%[10 µM]
Cc1cc(NC(=S)NC(=O)c2ccco2)c2ccccc2n1,?,-2.6%,?,11.2µM*,1.4%
CCc1cc(Cn2nc(-c3ccccc3)cc2C(=O)NCc2ccccc2OC)on1,20.6µM*,3.1%,?,nt,nt
COc1ccc(Cl)cc1NC(=O)c1cc(C)no1,-15.3%,nt,1.5%,-0.4%,0.1%
COC(=O)c1ccc(Cn2nc(-c3ccc(C)c(C)c3)ccc2=O)cc1,?,-4.7%,?,8.3%,2.7%
CCCC(=O)Nc1cc2c(cc1C(=O)c1ccccc1)OCCO2,?,4.8%,9.2%,1.2%,1.1%
O=C(N/N=C/c1ccc([N+](=O)[O-])cc1)c1ccccc1OCc1ccccc1,?,1.6%,-15.4%,10.7%,-8.1%
Cc1cccc(OCC(=O)Nc2nc3ccc([N+](=O)[O-])cc3s2)c1C,?,2.0%,25.9µM*,-3.4%,0.0%
CCn1c2ccccc2c2cc(NC(=O)c3cc(OC)c(OC)c(OC)c3)ccc21,1.3µM*,2.0%,1.3µM*,-0.6%,-12.5%
